Bioassay records from PubChem.
The list is not random: actives were taken first. Their share in the collection is about 21%.
Pf growth 96h: inhibits malaria parasite growth, 96 h; Potency, µM (series often up to 28.7 µM), inactives show at the highest dose activity change, negative = inhibition, most hits filed as inhibitors; 6.9% of 320,000 active; AID 504834; P. falciparum luciferase reporter growth, 96 h; further: potency means the concentration at half of the fitted maximal effect; on the % scale 0 is the no-effect control and ±100 the full control effect
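96 h incubation, 37 C, 5% CO2, of luciferase-reporter P. falciparum-infected RBCs (2% hematocrit, 0.05% parasitemia final) with test compounds; endpoint luminescence.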
Pf growth 48h: inhibits P. falciparum growth in the first generation, 48 h. P. falciparum luciferase growth in erythrocytes, 48 h. 5.9% of 310,000 active. Potency, µM (titrated, usually from 28.7 µM), without a hit: at the highest dose activity change, negative = inhibition, usual class: inhibitors. AID 504832; further: potency means the concentration at half of the fitted maximal effect; on the % scale 0 is the no-effect control and ±100 the full control effect
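Read-out is firefly luciferase luminescence from an integrated reporter in P. falciparum, so falling signal marks reduced parasite growth. Infected erythrocytes were at 2% hematocrit and 0.1% parasitemia (final) in Albumax-supplemented RPMI 1640.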
Cycloheximide cs: affects cycloheximide protein synthesis inhibition readout, counter-screen; 12% of 300,000 active; AID 2314; max response, %; cell reporter, cycloheximide protein synthesis inhibition counterscreen; in the data active means max response mostly above about 13%, no sharp cut-off; inactive means mostly below about 14%; further: read at 38.3 µM for the half of the compounds with a filed dose; 0% is about no effect
Shiga toxin inh: Shiga toxin inhibition; 9.2% of 290,000 active; Vero cells, Shiga toxin protein synthesis inhibition reporter; inhibition, % at 38.7 µM; in the data active means inhibition mostly above about 28%, no sharp cut-off; inactive means mostly below about 43%; further: 0% is about no effect
NS1 inh: blocks influenza NS1 protein function | Potency, µM (doses to about 46.1 µM), without a hit: at the top dose activity, positive = more growth | 0.4% of 270,000 active | AID 2326; calls by dose curve; further: potency means the concentration at half of the fitted maximal effect; actives are rising curves; nearly all actives have a fitted effect of over 50% in size
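A cell-based growth assay was used: compounds that relieve NS1-induced slow growth of budding yeast raise OD600. Assay medium was yeast nitrogen base with ammonium sulphate and -URA supplement, pH 6.0, with 2% galactose.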
The depositor's hits bear a star; ? = inconclusive; . = not tested or not shown; + = active, no number; [ ] = dose if it differs, or a comment. Unless noted, the call rests on the fitted dose curve; in most records, active means well fitted inhibition curve with a large enough effect; inconclusive means small, poorly fitted or top-dose-only effect, or another doubt; inactive means no such curve, though single readings can be large or run the other way.

SMILES | Pf growth 96h | Pf growth 48h | Cycloheximide cs | Shiga toxin inh | NS1 inh
O=C(Cn1cnc2ccccc2c1=O)N1CCc2ccccc2C1 | 33% | 25% | 17* | -3 | .
O=S(=O)(Nc1ccc2ccccc2n1)c1ccc2c(c1)CCO2 | 0% | 0% | 3 | 4 | -5%
CCC(C(=O)N1CCC(C(N)=O)CC1)n1nc(C)n2c(cc3occc32)c1=O (configuration not stated) | 31% | 2% | -2 | -6 | 4%
O=C(c1cc(-c2ccc(O)cc2)on1)N1CCc2ccccc2C1 | 0.37µM* | . | 5 | 46 | -99%
COc1ccccc1NC(=O)NCCc1c[nH]c2ccccc12 | 4% | -6% | -2 | 8 | -1%
CCOC(=O)c1cc2[nH]c3ccccc3c2[n+](-c2ccc([N+](=O)[O-])cc2)c1C | ? | 2.6µM* | -3 | -13 | 18%
CN=CC1=C(O)C(C(=O)OC)C(C)(C)CC1=O (configuration not stated) | -7% | 25% | -4 | -10 | .
O=C(N/N=C/c1ccccc1O)c1cc(=O)[nH]c2ccccc12 | 1% | 26% | 11 | 23 | 2%
Cc1ccc(Nc2nc(N)c(C#N)c(CC#N)c2C#N)cc1 | 81% | 20% | -2 | 12 | 12%
COc1ccc(N2CC(C(=O)N[C@H](C(=O)NC3CCCCC3)C(C)C)CC2=O)cc1 (some centres not stated) | 14% | 0% | -4 | 25 | 11%
COc1ccc(C(=O)N(Cc2ccccc2)c2cccc(C)c2)c(OC)c1OC | ? | 0% | -2 | -25 | 3%
CCOC(=O)C1=C(CSc2nc3ccccc3s2)NC(=O)NC1c1cccc([N+](=O)[O-])c1 (configuration not stated) | ? | 5.9µM* | 7 | 19 | 17%
O=C(N/N=C/C=C\c1ccccc1[N+](=O)[O-])c1cc(-c2ccc3ccccc3c2)n[nH]1 | 15% | -61% | 11* | 25 | 6%
O=C(c1cccc(-n2cccc2)c1)N1CCN(S(=O)(=O)c2c(F)cccc2F)CC1 | 63% | 33% | 1 | -8 | 14%
CN(CC(=O)Nc1c(Cl)cccc1Cl)C(=O)CCC(=O)c1ccccc1 | 16% | ? | . | . | .
COC(=O)c1ccc(C2CC(=O)Nc3cc(OC)c(OC)c(OC)c32)cc1 (configuration not stated) | -30% | -12% | -1 | -10 | -2%
Cc1cc2ccccc2c(=O)n1CC(=O)N(C)c1ccc(F)cc1 | 10µM* | 11% | -2 | -3 | -2%
CCOC(=O)C1=C(COc2ccccc2)NC(=O)NC1c1cccc([N+](=O)[O-])c1 (configuration not stated) | ? | -17% | 1 | -6 | 7%
C=C(Cl)COc1ccc2c(C)cc(=O)oc2c1 | 93% | 62% | 23* | + | -17%
CCOCCCNS(=O)(=O)c1ccc(NC(=O)CN2C(=O)c3ccccc3C2=O)cc1 | ? | -5% | 2 | -1 | 1%
O=C(CCl)Nc1cccc(Oc2cnccn2)c1 | 3.7µM* | . | 13 | -7 | 2%
CCc1ccccc1Nc1nc(-c2cccnc2)cs1 | 9.3µM* | 12µM* | 19* | 23 | -77%
COc1ccc(C2C(C#N)=C(SCC(=O)Nc3ccc(C)cc3)NC3=C2C(=O)CC(C)(C)C3)cc1 (configuration not stated) | ? | 13µM* | 1 | 27 | 18%
O=C(CSc1ncn[nH]1)Nc1ccc2c(c1)OCCO2 | 67% | . | 14 | 21 | 3%
OCCCc1nc2ccccc2n1CCc1ccccc1 | ? | ? | -5 | -2 | 2%
SMILES | Pf growth 96h | Pf growth 48h | Cycloheximide cs | Shiga toxin inh | NS1 inh
Cc1ccc(OCC(=O)NC2CCS(=O)(=O)C2)c(C)c1 (configuration not stated) | 5.9µM* | 8% | 5 | -14 | 0%
Cc1ccc(-c2nc(CS(=O)CC(=O)NC(C)CCc3ccccc3)c(C)o2)cc1 (configuration not stated) | 15% | 2% | 6 | -8 | -25%
CCc1noc(C)c1C(=O)Nc1ccccc1C(C)(C)C | ? | 22% | 2 | 8 | -7%
CC(OC(=O)CCCc1nc2ccccc2s1)C(N)=O (configuration not stated) | . | 37% | 13 | 31 | -5%
CN(C1=C(NC(=O)c2ccccc2)C(=O)c2ccccc2C1=O)C1CCS(=O)(=O)C1 (configuration not stated) | 5.2µM* | 4.7µM* | 39* | 75* | 8%
O=C(Nc1nc(-c2ccc3c(c2)OCO3)cs1)C1COc2ccccc2O1 (configuration not stated) | 15% | 20% | 16* | -21 | ?
C[C@@H]1CCC(=O)N(CC[C@H](Sc2ccccc2)c2ccccc2)CC1 | ? | ? | 10* | 14 | -73%
COc1cc(/C=C/c2ccc3cccc([N+](=O)[O-])c3n2)ccc1OCC(=O)O | 41%[5.75 µM] | 8%[5.75 µM] | -6 | -7 | .
COC(=O)c1nc(NC(=O)C(C)C)n[nH]1 | 5.9µM* | ? | -4 | 9 | -1%
Cc1cc(C)cc(NC(=S)N=Nc2c(O)n(C)c3ccc(S(=O)(=O)N4CCOCC4)cc23)c1 | ? | 2.1µM* | -2 | -3 | 12%
O=C(c1cc(COc2ccc3ncccc3c2)on1)N1CCCCCC1 | -17% | 19% | 18 | 49* | -10%
CC(=O)Nc1ccc(NC(=O)Nc2cccc(Cl)c2)cc1 | 60% | 0% | 27* | 50* | 6%
CC1CC1C(=O)Nc1nc(-c2ccccn2)cs1 (configuration not stated) | 3.7µM* | . | 22* | 20 | -14%
CC(C)c1cc(C(=O)NC2CCCCC2)no1 | -14% | 259% | 35* | 11* | 4%
O=C(CCN1C(=O)NC2(CCCC2)C1=O)Nc1cccc(S(=O)(=O)N2CCOCC2)c1 | 17% | -20% | . | . | .
Cc1ccc(C(=O)N[C@H](C(=O)Nc2sccc2C(N)=O)C(C)C)cc1 | ? | -10% | 18* | 18 | 15%
COc1cc(Cl)c(C)cc1NC(=O)CSc1nc2ccccc2o1 | 10µM* | 4% | -3 | 5 | 5%
Cc1ccc(-c2csc3ncn(CC(=O)O)c(=O)c23)cc1C | 28% | 4% | -2 | -5 | 15%
CC1(c2nnc(Cc3ccccc3)o2)CC(c2ccc([N+](=O)[O-])cc2)=NO1 (configuration not stated) | 42% | -2% | 1 | 11 | -44%
COc1ccc(C2/C=C\CN(S(=O)(=O)c3ccc(C)cc3)C(C)C(=O)N2Cc2ccc(F)cc2)cc1 (configuration not stated) | . | . | 5 | -1 | .
CC(C)(C)OC(=O)N1CCC[C@H]1c1nnc(SCc2cccc(Cl)c2)o1 | -11% | -22% | 2 | 16 | -1%
COc1cc(O)c(C(CCN2CCN(c3ccccc3)CC2)c2ccc(N(C)C)cc2)c(OC)c1 (configuration not stated) | 0.66µM* | 0.83µM* | -3 | 27 | -18%
O=C(NCCN1Cc2ccccc2C1=O)c1cccs1 | ? | 15% | 21* | 47* | 3%
CCN(CC(=O)Nc1ccc(NC(C)=O)cc1)C(=O)c1ccc2c(c1)OCCO2 | ? | -27% | . | . | .
C#CC(C)(CC)NC(=O)c1cc2nc(C3CC3)cc(C(F)(F)F)n2n1 (configuration not stated) | 12% | -14% | 25 | 53 | .
CCOc1ccc(NC(=O)CC2SC(=O)N(c3ccccc3)C2=O)cc1 (configuration not stated) | ? | 39% | 21* | 44* | 9%
CC(C)COc1ccc(-c2cc(C(=O)NN)[nH]n2)cc1 | ? | -10% | 27* | 86 | 14%
CC(C)c1ccccc1NC(=O)CCCC(=O)O | . | -6% | -3 | -2 | 3%
